From PubChem BioAssay AID1533 (PCMD, 2009)
About 45 (0.03%) of roughly 160,000 compounds were called active. Rule as the data show it: active = inhibition mostly above about 34% (no sharp cut-off); inconclusive = no clear call, values can overlap the other calls; inactive = mostly below about 22%. Only a selection was taken, and actives are over-represented in it overall.

Molecular target: dTDP-4-dehydrorhamnose reductase (Mycobacterium tuberculosis (strain ATCC 25618 / H37Rv)) + dTDP-4-dehydrorhamnose 3,5-epimerase (Mycobacterium tuberculosis (strain ATCC 25618 / H37Rv)) (UniProt P9WH09+P9WH11)
Sequence (P9WH09 whole entry, looked up): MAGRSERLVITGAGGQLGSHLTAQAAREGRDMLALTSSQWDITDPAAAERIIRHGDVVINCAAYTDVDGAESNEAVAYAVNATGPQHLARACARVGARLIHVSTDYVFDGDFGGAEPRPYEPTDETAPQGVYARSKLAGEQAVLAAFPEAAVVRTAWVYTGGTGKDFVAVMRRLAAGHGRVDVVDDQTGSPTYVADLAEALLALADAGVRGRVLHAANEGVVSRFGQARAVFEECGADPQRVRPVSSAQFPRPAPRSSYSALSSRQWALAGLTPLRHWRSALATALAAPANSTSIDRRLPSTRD
Sequence (P9WH11 whole entry, looked up): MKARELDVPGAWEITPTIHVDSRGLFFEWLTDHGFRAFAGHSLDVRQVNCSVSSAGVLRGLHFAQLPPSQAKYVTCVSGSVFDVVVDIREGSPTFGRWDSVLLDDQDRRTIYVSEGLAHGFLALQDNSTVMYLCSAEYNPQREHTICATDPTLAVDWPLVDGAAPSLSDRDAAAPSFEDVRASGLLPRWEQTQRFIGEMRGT
Test: M. tuberculosis RmlC/RmlD coupled enzyme inhibitors, primary screen, biochemical, compound mixtures, 384-well, from 1536-well plates (AID 1533)
Conditions: RmlC+RmlD coupled enzyme assay, percent inhibition, primary screen in compound mixtures, stronger effect = higher value
[1] = measured here: mean retest inhibition, at 5.5 µM

| Compound | inhibition (at 3.6 µM) | inhibition [1] |
| --- | --- | --- |
| COc1ccc(C)cc1NC(=O)c1ccc(-c2ccc(C(C)=O)cc2)o1 | 6.7% (inactive) |  |
| Cc1ccccc1C(=O)Nc1ccc(N2CCCCCC2)cc1 | -4.06% (inactive) |  |
| N/C(=N\OC(=O)CCCC(=O)O)c1ncc(C(F)(F)F)cc1Cl | 2.53% (inactive) |  |
| Cc1ccc(SCc2c(C(=O)N/N=C/C3CC=CCC3)nnn2-c2nonc2N)cc1 (centres undefined) | 9.89% (inactive) |  |
| C=CCN1C(=O)C(O)(CC(=O)c2ccccn2)c2ccccc21 (centres undefined) | -20.3% (inactive) |  |
| NC(=O)c1ccc(NC(=O)COC(=O)c2ccc([N+](=O)[O-])cc2)cc1 | 11.7% (inactive) |  |
| CCc1cccc(NC(=O)CCNS(=O)(=O)c2cccc3nonc23)c1 | -2.17% (inactive) |  |
| C=CCNC(=S)N1CCc2[nH]c3ccccc3c2C1 | -7.26% (inactive) |  |
| COc1ccc(C2=NN(C(=O)CCC(=O)O)C(c3cccs3)C2)cc1OC (centres undefined) | -7.36% (inactive) |  |
| CCC(O)C1CCN(Cc2cn(-c3ccc(OC)cc3)nc2-c2cccc(F)c2)CC1 (centres undefined) | -7.8% (inactive) |  |
| CN(C)c1ccc(NC(=O)CSc2n[nH]c(-c3ccco3)n2)cc1 | -3.13% (inactive) |  |
| CCCCSc1nnc2c(n1)OC=Nc1ccccc1-2 | 11.2% (inactive) |  |
| N#CC1=C(N)Oc2c(ccc3cccnc23)C1c1ccncc1 (centres undefined) | 4.04% (inactive) |  |
| CC(=O)c1c(C)[nH]c(=S)c(C#N)c1-c1ccc(F)cc1 | 10.4% (inactive) |  |
| CN1CCc2nc(SC(C(=O)O)c3ccccc3)c(C#N)c(-c3cccs3)c2C1 (centres undefined) | -14.8% (inactive) |  |
| COc1ccc(N(Cc2ccccc2)S(=O)(=O)c2cccc(C(=O)O)c2)cc1 | 1.87% (inactive) |  |
| Cc1nc2ccccn2c1C(=O)NN=C1CCN(C)CC1 | -1.88% (inactive) |  |
| CCCc1nc2oc3c(=O)[nH]cnc3c2c2c1COC(C)(C)C2 | -9.43% (inactive) |  |
| COc1cc(CN2CCNC(=O)C2CC(=O)NCCc2ncccc2C)cc(OC)c1 (centres undefined) | -11.4% (inactive) |  |
| CCc1cccc(CC)c1NC(=S)Nc1ccc2cn[nH]c2c1 | -7.83% (inactive) |  |
| CN(CCC1CCOCC1)Cc1cn[nH]c1-c1ccc(-c2ccccc2)cc1 | 9.21% (inactive) |  |
| CCOc1ccc(NS(=O)(=O)c2cc(C)c(C)cc2C)cc1 | -11.4% (inactive) |  |
| Cc1cccn2c(CNCC(C)Oc3cccnc3)c(C(=O)N3CCOCC3)nc12 (centres undefined) | 7.78% (inactive) |  |
| COc1ccccc1P(=O)(c1ccccc1)c1ccccc1NC(C)=O (centres undefined) | 40.9% (inactive) | -18.2% |
| O=C(NCc1cccnc1)C(=O)Nc1nc(-c2ccccc2)cs1 | -5.87% (inactive) |  |
| COc1ccc(CCNC(=O)C(=O)Nc2ccc3nc4n(c(=O)c3c2)CCCCC4)cc1OC | -7.43% (inactive) |  |

| Compound | inhibition (at 3.6 µM) | inhibition [1] |
| --- | --- | --- |
| CN(c1ccc(OCC(=O)NC2=NCCS2)cc1)S(=O)(=O)c1ccc(F)cc1 | 9.17% (inactive) |  |
| CCCCc1nnc(NC(=O)CSc2nc(N)cc(=O)[nH]2)s1 | -1.44% (inactive) |  |
| OC(c1ccccc1)C(CN1CCOCC1)c1ccccc1 (centres undefined) | 7.15% (inactive) |  |
| O=S(=O)(c1ccccc1)N1CN(Cc2ccc(F)cc2)c2nc3ccccc3nc21 | -11.9% (inactive) |  |
| Cc1ccc(/C=N/NC(=O)CSc2ccccn2)o1 | 70% (inactive) | -5.62% |
| COc1ccc(CNC(=O)COC(=O)/C=C/c2ccc(S(=O)(=O)N3CCOCC3)cc2)cc1 | -2.01% (inactive) |  |
| CC(C)OCCCNC(=O)c1ccc(C2SCC(=O)N2Cc2ccco2)cc1 (centres undefined) | 1.23% (inactive) |  |
| CCC(C)(C)NC(=O)C(c1ccc(O)cc1)N(C(=O)Cn1nnc2ccccc21)c1ccc(NC(C)=O)cc1 (centres undefined) | 4.36% (inactive) |  |
| Cc1nc2cccnc2nc1C | -6.92% (inactive) |  |
| O=c1[nH]nc(SCCS(=O)(=O)c2ccc(F)cc2)n1-c1ccccc1C(F)(F)F | -9.62% (inactive) |  |
| O=C(NCc1ccc(F)cc1)C1CCC(CNc2c(N3CCOCC3)c(=O)c2=O)CC1 (centres undefined) | 43.3% (inactive) | -8.27% |
| c1csc(-c2nnc(COc3ncnc4sccc34)o2)c1 | -7.72% (inactive) |  |
| Cc1cc(C(=O)Cn2cnc3cc([N+](=O)[O-])ccc3c2=O)c(C)n1CC1CCCO1 (centres undefined) | 5.54% (inactive) |  |
| O=C(COc1cc(Cl)c(Cl)cc1Cl)NCCc1ccccn1 | 6.74% (inactive) |  |
| CCOC(=O)C1CCN(C(=O)Nc2cccc(OC)c2)CC1 | 1.02% (inactive) |  |
| O=C(O)C(NS(=O)(=O)c1cccc2nsnc12)c1ccccc1 (centres undefined) | -10.9% (inactive) |  |
| CCn1c(SCC(=O)Nc2sc(C)c(C)c2C#N)nnc1C1CC1 | -13.3% (inactive) |  |
| Cc1c(-c2cccc(Cl)c2)nc2ccccc2c1C(=O)OCC(=O)N(C)C1CCS(=O)(=O)C1 (centres undefined) | 5.87% (inactive) |  |
| CCOC(=O)c1ccccc1NC(=S)N1CCC(C(N)=O)CC1 | -16.5% (inactive) |  |
| CC(NC(=O)C(=O)Nc1nccs1)c1ccccc1 (centres undefined) | 12.6% (inactive) |  |
| CN(C)CCOc1cccc(Br)c1 | 11.8% (inactive) |  |
| Oc1oc(-c2ccccc2Br)nc1/C=N/c1ccccn1 | 2.05% (inactive) |  |
| Cc1nc2ccc(NC(=S)N3CCC(C)CC3)cc2nc1C | 12.1% (inactive) |  |
| CSc1ccccc1NC(=O)CN(C)CC(=O)Nc1cccc(Br)c1 | 6.55% (inactive) |  |
| O=C(NCc1ccncc1)NC12CC3CC(CC(C3)C1)C2 | 4.57% (inactive) |  |
| Oc1cccc2ccc(/C=C/c3ccc(Br)s3)nc12 | -11.7% (inactive) |  |

| Compound | inhibition (at 3.6 µM) | inhibition [1] |
| --- | --- | --- |
| Cc1ccc(OCC(=O)Nc2nnc(-c3ccco3)s2)cc1 | -5.61% (inactive) |  |
| CC(C)c1c(O)nc(SCCOc2ccc(Cl)cc2)[nH]c1=O | 7.19% (inactive) |  |
| C=CCN(CC=C)C(=O)COC(=O)c1n[nH]c2ccccc12 | 5.16% (inactive) |  |
| CC1C(=O)NC(=O)C1c1ccccc1 (centres undefined) | 11.3% (inactive) |  |
| CCCCCN(C(=O)NC(=O)Nc1cccc(C)c1C)S(C)(=O)=O | -12.7% (inactive) |  |
| CCOc1ccc2nc(NCCNC(=O)C(C)(C)C)c(C)cc2c1 | -1% (inactive) |  |
| O=C(O)CCCCCCCCCC[n+]1ccccc1 | 9.14% (inactive) |  |
| CC(=O)Nc1ccc(NC(=O)CSc2nnc(COc3ccccc3C)n2CC2CCCO2)cc1 (centres undefined) | 7.46% (inactive) |  |
| CCCNc1c(N)c(=O)c1=O | -3% (inactive) |  |
| Cn1cc(S(=O)(=O)NC(c2ccccc2)c2ccccc2)c(=O)n(C)c1=O | -1% (inactive) |  |
| O=[N+]([O-])/C(N=Nc1ccccc1)=N\Nc1ccccc1 | -9.57% (inactive) |  |
| O=C(C[n+]1ccc2c(c1)nnn2-c1ccccc1)c1ccc(Cl)cc1 | -3.04% (inactive) |  |
| Cc1ccc(-c2nn(-c3cccc(F)c3)cc2CNCCc2ccncc2)o1 | -11.7% (inactive) |  |
| O=[N+]([O-])/C=C1\CCCCCN1 | -6.23% (inactive) |  |
| CCN(CC)CCn1cnc2c1c(=O)n(CCOC(=O)c1cc(OC)c(OC)c(OC)c1)c(=O)n2C | 3.47% (inactive) |  |
| O=C(Nc1ccccc1F)c1ccc(Cn2cc(Br)cn2)cc1 | -3.16% (inactive) |  |
| OCC1(Cc2ccccc2C(F)(F)F)CCN(Cc2ccncc2)CC1 | 9.49% (inactive) |  |
| O=S(=O)(Nc1ccc(OC(F)(F)F)cc1)c1cccc2nonc12 | 4.95% (inactive) |  |
| CC1CC1C(=O)OCC(=O)c1c(N)n(C)c(=O)n(C)c1=O (centres undefined) | -8.03% (inactive) |  |
| Cc1nnc2n1N=C(c1ccc3c(c1)NC(=O)CO3)CS2 | -5.45% (inactive) |  |
| COc1cccc(C(=O)n2ccc(-c3cccs3)n2)c1 | 2.94% (inactive) |  |
| Cc1cc(=O)oc2cc(OCCC[n+]3ccccc3)ccc12 | 2.56% (inactive) |  |
| O=C(CCCl)Nc1ccc(S(=O)(=O)NCc2ccco2)cc1 | 4.49% (inactive) |  |
| COc1ccc(/C=N/NS(=O)(=O)c2ccc(NC(C)=O)cc2)cc1 | 10.1% (inactive) |  |
